How the values were obtained:
Assay type in all cases: functional
[1] = biological target: Solute carrier family 2, facilitated glucose transporter member 1 (Homo sapiens) (UniProt P11166); assay: ST_JUDE_LEISH: Cytotoxicity at 2uM final concentration against transgenic Leishmania Mexicana promastigotes LmGLUT1 that are glucose transport deficient and complemented with the human glucose transporter GLUT1. Activity is measured by DNA content using SYBR green in vitro
[2] = biological target: Hexose transporter 1 (Plasmodium falciparum) (UniProt O97467); assay: ST_JUDE_LEISH: Cytotoxicity at 2uM final concentration against transgenic Leishmania Mexicana promastigotes LmPfHT that are glucose transport deficient and complemented with the Plasmodium falciparum hexose transporter. Activity is measured by DNA content using SYBR green in vitro
[3] = biological target: Glucose transporter (Leishmania mexicana) (UniProt O61059); assay: ST_JUDE_LEISH: Cytotoxicity at 2uM final concentration against transgenic Leishmania Mexicana promastigotes LmGT2 that are glucose transport deficient and complemented with the L. Mexicana glucose transporter 2. Activity is measured by DNA content using SYBR green in vitro

Chain of Solute carrier family 2, facilitated glucose transporter member 1 (Homo sapiens) (P11166 whole entry): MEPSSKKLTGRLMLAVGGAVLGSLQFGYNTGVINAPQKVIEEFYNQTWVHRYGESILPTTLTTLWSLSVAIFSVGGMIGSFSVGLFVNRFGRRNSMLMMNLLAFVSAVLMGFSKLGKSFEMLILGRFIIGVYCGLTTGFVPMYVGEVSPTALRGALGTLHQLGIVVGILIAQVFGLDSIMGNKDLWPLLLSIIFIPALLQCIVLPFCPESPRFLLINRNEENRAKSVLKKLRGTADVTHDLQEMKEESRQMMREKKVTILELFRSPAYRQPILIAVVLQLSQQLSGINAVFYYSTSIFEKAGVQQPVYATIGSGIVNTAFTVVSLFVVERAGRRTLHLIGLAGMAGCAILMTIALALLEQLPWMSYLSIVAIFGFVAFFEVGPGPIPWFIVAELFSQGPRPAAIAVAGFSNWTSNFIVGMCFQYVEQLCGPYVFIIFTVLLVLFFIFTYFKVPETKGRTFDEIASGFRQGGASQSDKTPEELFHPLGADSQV

Row | Compound | inhibition [1] [%] | inhibition [2] [%] | inhibition [3] [%]
1 | Cc1cc2nc(N=C3NC4(c5ccccn5)NC(=Nc5nc6cc(C)c(C)cc6[nH]5)NC4(c4ccccn4)N3)[nH]c2cc1C (stereo not given) | 2.01 | -0.16 | -0.63
2 | CN(c1ccccc1)S(=O)(=O)c1cccc(NC(=O)c2ccc(-n3ccnc3)c([N+](=O)[O-])c2)c1 | 2.91 | 3.61 | 0.73
3 | Cc1ccc2nc(C)cc(NC(=O)Nc3ccc(N(C)C)cc3)c2c1 | 7.58 | 5.69 | 7.68
4 | CC(Oc1c(C2CCN(CCCCNC(=O)c3ccc(-c4ccc(Cl)cc4)cc3)CC2)ccc2c1CCCC2)C(N)=O (stereo not given) | -0.63 | -0.36 | -0.27
5 | O=C(NC1CCN(c2ccnc3ccccc23)C1)c1cccc(C(F)(F)F)c1 (stereo not given) | 2.99 | 1.24 | 1.91
6 | COc1ccc(CNC2CCN(C)CC2)cc1-c1ccc(S(=O)(=O)NCc2ccccc2)s1 | 9.42 | 11.8 | 11.2
7 | NCC1CCCN1Cc1cccc(-c2ccc(-c3nc4ccccc4[nH]3)s2)c1 (stereo not given) | 9.15 | 8.03 | 7.51
8 | COc1ccc2nccc([C@@H](O)CN3CCC(NCc4cc5ccc(C#N)cc5[nH]4)CC3)c2c1 | 13.5 | 12.8 | 9.02
9 | CN(C)CCOc1ccc(N2CCN(CCCCNC(=O)c3ccc(NC(=O)c4ccc(Cl)cc4)cc3)CC2)cc1 | 0.54 | 0.36 | 3.48
10 | CCN1CCC(N(CCCCCCCCc2ccc(C(F)(F)F)cc2)C(=O)Cn2c(CCc3cccc(F)c3F)cc(=O)c3ccccc32)CC1 | 8.91 | 9.52 | 4.76
11 | Cc1cc(N(C)CCCN(C)C)nc(Nc2ccc(Br)cc2)n1 | 0.19 | 2.58 | 2.6
12 | CC1CCN(CC[C@H]2CCCN2S(=O)(=O)c2cccc(NC(=O)c3cc4ccccc4s3)c2)CC1 | 4.95 | 6.97 | 3.15
13 | CNC(=O)c1cnc(Nc2ccc(OCC(O)CN(C)C)cc2)nc1Nc1cccc(Br)c1 (stereo not given) | 11.4 | 11.1 | 9.84
14 | CC(=O)Nc1cccc(C(=O)Nc2cccc(-c3ccc(-c4nc5cc(F)ccc5[nH]4)s3)c2)c1 | 2.81 | 3.63 | 0.19
15 | c1ccc(CCNCc2cccc(-c3ccccc3CNCc3ccc4c(c3)OCO4)c2)nc1 | 0.71 | 0.88 | 0.68
16 | COc1ccc(C(=O)Nc2nonc2-c2ccc(OC)c(OC)c2)cc1Cl | -0.82 | -0.18 | -0.55
17 | O=C1CCCN1CCCNCc1ccc(-c2cccc(-c3nc4cc(C(F)(F)F)ccc4[nH]3)c2)cc1 | 1.71 | -0.32 | -0.5
18 | Cn1nc(-c2ccc(NC(=O)Nc3cc(C(F)(F)F)ccc3F)cc2)c2cnc(NCCc3c[nH]cn3)nc21 | 3.35 | 3.29 | 2.46
19 | C=CCOC(=O)N1CCC(CNCc2ccc(-c3ccc(-c4nc5cc(C(F)(F)F)ccc5[nH]4)cc3)cc2)C1 (stereo not given) | 3.5 | -0.38 | 1.41
20 | O=C(NCCCCN1CCC(C(c2ccccc2)c2ccccc2)CC1)c1ccc(NC(=O)c2ccc(Cl)cc2)cc1 | -0.78 | -0.4 | -1.74
21 | CCc1cn2c3c(cc(C(=O)N[C@@H](Cc4cc(F)cc(F)c4)[C@H](O)CNC4CCOCC4)cc13)N(C)S(=O)(=O)CC2 | 0.86 | -1.91 | -0.48
22 | CC(C)C(C(=O)n1ncc2c3c(N)nc(N)nc3ccc21)C(C)C | 87.4 | 86.9 | 78.4
23 | FC(F)(F)c1ccc2[nH]c(-c3ccc(-c4ccc(CNCC5CCCO5)cc4)cc3)nc2c1 (stereo not given) | 3.49 | 2.61 | 1.84
24 | NC(=O)c1cc(-c2ccccc2)cc2c(C3CCC(NCc4ccccc4)C3)c[nH]c12 (stereo not given) | 0.91 | 1.64 | 0.8

Row | Compound | inhibition [1] [%] | inhibition [2] [%] | inhibition [3] [%]
25 | Cc1cc(C(=O)Nc2ccc(OCc3ccccc3)cc2)on1 | -1.56 | -2.29 | 0.64
26 | CCCc1cc(Cc2cnc(N)nc2N)cc(OCCCCCC(=O)O)c1OC | 1.55 | 0.18 | 0.67
27 | Cc1[nH]cc(Br)c(=O)c1-c1ccc(Oc2ccccc2)cc1 | 2.07 | 2.3 | 1.32
28 | CON(CCCN(C)C)C(=N)N | 0.55 | 2.02 | 0.26
29 | Cn1c(N)cc(-c2cccc(I)c2)c2c(=O)nc(N)nc1-2 | 4.12 | 4.5 | 2.89
30 | Cc1cnc(NCCc2ccc(F)cc2)nc1NCCC(=O)Nc1ccccc1 | 4.88 | 4.76 | 2.38
31 | COc1ccc(CNC(=O)NC2CCN(c3ccnc(Nc4ccc(F)cc4)n3)CC2)cc1 | 0.86 | 1.1 | 0.64
32 | COc1cccc(CN2CCCC(OC(c3ccccc3)c3ccccc3)C2)c1O (stereo not given) | 1 | -1.82 | 0.05
33 | CC1CCC2(CC1)NC(N)=NC(=N)N2OCCCCCCCCO (stereo not given) | 6.99 | 4.43 | 2.52
34 | CC(C)(C)OC(=O)NCc1ccc(Nc2nnc(-c3ccc(OCC(=O)NCc4ccc(C(C)(C)C)cc4)c([N+](=O)[O-])c3)o2)cc1 | 2.12 | 1.65 | -0.53
35 | Cc1ccc(Nc2nc(N/N=C/c3cccc(O)c3)nc(Nc3ccc([N+](=O)[O-])cc3)n2)cc1C | 3.08 | 3.36 | 2.77
36 | CN(C)CCN(Cc1ccc(-c2ccc(CNCCc3ccccc3)cc2)nc1)C(=O)CCC1CCCC1 | 3.68 | 6.87 | 6.39
37 | COc1ccc2nccc([C@@H](O)CN3CCC(NCc4ccc5cccc(O)c5n4)CC3)c2c1 | 7.73 | 7.94 | 3.46
38 | COc1cccc(CNC[C@@H](O)[C@H](Cc2ccccc2)NC(=O)c2cc(OC(C)C)cc(N3CCCCS3(=O)=O)c2)c1 | 0.5 | -0.88 | -0.67
39 | COc1cc(C)nc2ccc(NC(=O)c3cc(C(F)(F)F)cc(C(F)(F)F)c3)cc12 | 16.3 | 12.8 | 10.1
40 | CCn1c(-c2nonc2N)nc2c(-c3ccccc3)ncc(OCCCNCCCN3CCOCC3)c21 | 2.58 | 1.32 | 0.55
41 | COc1cccc2c(NN=Cc3cccc(Cl)c3)ccnc12 | 0.32 | -3.77 | 1.77
42 | O=C(Nc1ccccc1)N1CCOC(CCN2CCC(F)(F)CC2)(c2ccc(Cl)c(Cl)c2)C1 (stereo not given) | 2.76 | 4.85 | 1.24
43 | CCc1cccc(OCCCON2C(=N)N=C(N)NC2(C)C)c1 | 7.55 | 9.83 | 8.16
44 | O=C(Cc1c[nH]cn1)Nc1ccc(-c2ccc(-c3nc4cc(C(F)(F)F)ccc4[nH]3)s2)cc1 | -0.37 | -0.36 | -0.01
45 | CC(C)(C)OC(=O)C1CCCN(Cc2ccc(-c3cccc(-c4nc5ccccc5[nH]4)c3)cc2)C1 (stereo not given) | 3.21 | 3.25 | 0.78
46 | CCN(CC)CC(O)Cc1c2ccc([N+](=O)[O-])cc2nc2cc(OC)c(OC)cc12 (stereo not given) | 0.42 | 1.89 | -1.11
47 | Cc1c(-c2cccc(Br)c2)[nH]c2nc(N)nc(N)c12 | 1.29 | 2.55 | 0.97
48 | CCCc1cc2c3c(N)nc(N)nc3ccc2n1CC | 6.73 | 8.39 | 4.29

Row | Compound | inhibition [1] [%] | inhibition [2] [%] | inhibition [3] [%]
49 | CS(=O)(=O)N1CC2(CCN(CCC(NC(=O)Nc3ccccc3)c3ccc(Cl)c(Cl)c3)CC2)c2ccccc21 (stereo not given) | 3.59 | 3.17 | 3.05
50 | COCCn1c(C)cc(C(=O)CN2C(=O)NC(C)(c3ccc(C(C)(C)C)cc3)C2=O)c1C (stereo not given) | -1.09 | 1.07 | 1.71
51 | O=C(Nc1cccc(-c2nn3ccccc3c2-c2ccnc(Nc3cccc(-c4cnco4)c3)n2)c1)C1CCCCC1 | 1.06 | 3.39 | -0.16
52 | O=C1OC(c2ccccc2)(c2ccccc2)CN1C1CCN(Cc2ccc(O)c(Cl)c2)C1 (stereo not given) | 1.71 | 1.04 | -0.68
53 | CN(c1ccc2c(c1)nc(NCc1ccc(F)cc1)n2C)c1ccnc(Nc2ccc(CS(C)(=O)=O)cc2)n1 | -0.61 | -0.52 | -1.02
54 | CCCCCN1CCC(CNS(=O)(=O)c2ccc(C(=O)Nc3cccc(C(F)(F)F)c3)cc2)CC1 | 0.47 | 0.02 | -0.33
55 | O=C(/C=C/c1ccc(Cl)c(Cl)c1)N1CCC(CN2CCC(Cc3c[nH]c4ccccc34)CC2)CC1 | 4.43 | 4.8 | 3.96
56 | COc1cc(Cc2cnc(N)nc2N)cc(OCCCN2C(=O)c3ccccc3C2=O)c1OC | 4.68 | 5.99 | 6.69
57 | CN(C)CCOc1ccc(-c2cc(-c3ccc(Cl)c(O)c3)c(-c3ccnc(N)n3)o2)cc1 | 2.11 | 2.73 | 3.05
58 | CCOC(=O)c1cc2c(CCN3C(=O)c4ccccc4C3=O)cn(C)c2cc1-c1ccncc1 | 93 | 91 | 90.9
59 | O=C(Nc1ccc(Cl)cc1)Nc1ccc2nonc2c1 | 0.79 | 1.43 | 0.9
60 | CC(C)C[C@H](Nc1ccnc(NCC2CCCCC2)n1)C(=O)NCCc1ccccc1 | 3.1 | 0.57 | 0.72
61 | O=C(/C=C/c1ccccc1Cl)Nc1ccc(Br)c(OCCN2CCN(CCN3CCOCC3)CC2)c1 | 1.48 | 1.38 | 0.88
62 | COc1c(CNCCCCCCNCc2cc(Cl)c3ccccc3c2OC)cc(Cl)c2ccccc12 | 1.94 | 7.04 | -0.2
63 | COc1cc2nc(N3CCC(CNC(=O)c4ccc(-c5ccc(C(=O)N(C)C)cc5C)cc4)CC3)nc(N3CCN(C)CC3)c2cc1OC | -0.31 | 0.88 | 1.23
64 | COc1ccc(NC(=O)c2ccc(Br)c(C)c2)cc1N1CCN(CCCCc2ccccc2)CC1 | 1.19 | 0.21 | 0.85
65 | Oc1cc(-c2nc(-c3ccccc3)[nH]c2-c2ccncc2)ccc1Cl | 4.1 | 1.67 | 1.44
66 | C=CC[C@@H](C(=O)OCC)[C@@H]1[C@@H](N(CC=C)C(=O)OC(C)(C)C)CCN1C(=O)OCc1ccccc1 | 2.71 | 1.22 | 1.42
67 | CC=CC(=O)N1CCN(c2nccc(-c3ccc(C(C)(C)C)cc3)n2)CC1 | 8.6 | 9.97 | 7.85
68 | COc1cc2nccc(Nc3cc(C)cc(O)c3)c2cc1OC | 2.64 | 3.99 | 0.8
69 | Cc1ccnc(NC(c2cccc(Cl)c2Cl)c2ccc3cccnc3c2O)c1 (stereo not given) | 2.69 | 5.15 | -0.63
70 | COCCN(C)CCCOc1cc2c(cc1OC)ncn2-c1cc(OCc2ccccc2C(F)(F)F)c(C(N)=O)s1 | 2.27 | 4.55 | 1.49
